# In the supplement of paper PMC13094657:
# ± gives the standard deviation of the averaged measurements.
# Key:
# MDA-MB-231 [1] = experiment: cell viability relative to vehicle unstimulated control (fraction); higher = more viable cells; settings: pre-treatment time: 18 h then 24 h IFNg/TNF
# MDA-MB-231 [2] = experiment: kynurenine production, fold change vs DMSO IFNg/TNF control; higher = more kynurenine produced (less inhibition); settings: pre-treatment time: 18 h then 24 h IFNg/TNF
# Outline: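 MDA-MB-231 cells (7 × 10^4/well, 96-well plates, seeded 24 h earlier) were pre-treated 18 h with each natural product in 0.1% DMSO, then stimulated 24 h with IFNγ (1 U/ml) and TNF (6.25 ng/ml) at 37°C. Supernatant kynurenine was read at 492 nm after trichloroacetic acid and p-dimethylaminobenzaldehyde treatment, against 0–100 μM standards. Kynurenine production is the fold change over cytokine-stimulated vehicle wells on the same plate, averaged over duplicate plates in the first screening round.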
# 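Wherever cell viability relative to vehicle unstimulated control is given: viability of the cells left after supernatant collection, read with Deep Blue dye added for 4 h, as absorbance at 570 nm minus 600 nm.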
SMILES,cell viability (MDA-MB-231 [1]),kynurenine production (MDA-MB-231 [2])
C[C@@H]1CC[C@]2(C(=O)O[C@@H]3O[C@H](CO)[C@@H](O)[C@H](O)[C@H]3O)CC[C@]3(C)C(=CC[C@@H]4[C@@]5(C)C[C@@H](O)[C@H](O)C(C)(C)[C@@H]5CC[C@]43C)[C@@H]2[C@]1(C)O [Rosamultin] (compound dose: 10 uM),1 ± 0.077,1.09 ± 0.26
COC(=O)C1=CO[C@@H](O[C@@H]2O[C@H](CO)[C@@H](O)[C@H](O)[C@H]2O)[C@@H]2[C@@H](C)CC(=O)[C@]12O [Hastatoside] (compound dose: 10 uM),0.981 ± 0.017,0.797 ± 0.12
COc1ccc2c(c1O)C(Cc1ccc(O)cc1)[N+](C)(C)CC2 (stereo not drawn) [Oblongine] (compound dose: 10 uM),0.969 ± 0.037,1.03 ± 0.071
C=C(C)[C@@H]1CC=C(CO)CC1 [(S)-(-)-Perillyl alcohol] (compound dose: 10 uM),0.984 ± 0.02,1.19 ± 0.25
O=C(O)/C=C/c1ccccc1 [Trans-cinnamic acid] (compound dose: 10 uM),1.02 ± 0.019,0.882 ± 0.022
C=C1C(=O)[C@@]23[C@@H]4OC5O[C@@]2(O)[C@@H](O)[C@@H]2C(C)(C)CC[C@@H](O)[C@]52[C@@H]3CC[C@@H]14 [Ponicidin] (compound dose: 10 uM),0.9 ± 0.21,0.404 ± 0.15
C=C1C=CC(C(C)C)CC1 (stereo not drawn) [β-Phellandrene] (compound dose: 10 uM),0.99 ± 0.038,0.832 ± 0.18
O=C(O)/C=C/c1ccccc1O [O-coumaric acid] (compound dose: 10 uM),0.976 ± 0.097,0.9916 ± 0.006
C[C@H]1O[C@@H](O[C@H]2[C@@H](O)C[C@H](O[C@H]3[C@@H](O)C[C@H](O[C@H]4CC[C@@]5(C)[C@H](CC[C@@H]6[C@@H]5CC[C@]5(C)[C@@H](C7=CC(=O)OC7)CC[C@]65O)C4)O[C@@H]3C)O[C@@H]2C)C[C@H](O)[C@@H]1O [Digitoxin] (compound dose: 10 uM),0.997 ± 0.019,0.967 ± 0.023
C=C1CC/C=C(\C)CC[C@@H]2[C@@H]1CC2(C)C [β-Caryophyllene] (compound dose: 10 uM),0.9919 ± 0.0069,0.844 ± 0.19
C=C1C[C@@]2(O)O[C@@]3(C[C@H]2C(C)C)[C@@H](C)CC[C@@H]13 [Curcumol] (compound dose: 10 uM),0.997 ± 0.034,0.833 ± 0.1
C=C(C(=O)O)[C@@H]1CC[C@@H](C)[C@@H]2CCC(C)=C[C@@H]21 [Artemisic acid] (compound dose: 10 uM),0.828 ± 0.3,0.594 ± 0.14
CC(=O)O[C@]12C[C@H](C)[C@H](OC(=O)/C=C/c3ccccc3)[C@@H]1/C=C(/CO)CC[C@H]1[C@@H](/C=C(\C)C2=O)C1(C)C [Euphorbia factor L22] (compound dose: 10 uM),1.11 ± 0.047,0.964 ± 0.092
C/C=C(/C)C(=O)O[C@H]1[C@H](OC(C)=O)[C@@]2(CO)C(CC1(C)C)C1=CCC3[C@@]4(C)CCC(O[C@@H]5O[C@H](C(=O)O)[C@@H](O[C@@H]6O[C@H](CO)[C@@H](O)[C@H](O)[C@H]6O)[C@H](O)[C@H]5O[C@@H]5O[C@H](CO)[C@@H](O)[C@H](O)[C@H]5O)[C@](C)(CO)C4CC[C@@]3(C)[C@]1(C)C[C@H]2O.C/C=C(\C)C(=O)O[C@H]1[C@H](OC(C)=O)[C@@]2(CO)C(CC1(C)C)C1=CCC3[C@@]4(C)CCC(O[C@@H]5O[C@H](C(=O)O)[C@@H](O[C@@H]6O[C@H](CO)[C@@H](O)[C@H](O)[C@H]6O)[C@H](O)[C@H]5O[C@@H]5O[C@H](CO)[C@@H](O)[C@H](O)[C@H]5O)[C@](C)(CO)C4CC[C@@]3(C)[C@]1(C)C[C@H]2O (stereo partly drawn) [Escin] (compound dose: 10 uM),0.911 ± 0.11,1.14 ± 0.1
CC(C)(O)CCC(=O)[C@](C)(O)C1[C@H](O)C[C@@]2(C)[C@@H]3CC=C4[C@@H](C[C@H](O)[C@@H](O)C4(C)C)[C@]3(C)C(=O)C[C@]12C (stereo partly drawn) [Cucurbitacin IIb] (compound dose: 10 uM),0.943 ± 0.021,0.826 ± 0.27
CC(C)(O)[C@H]1CC[C@@](C)([C@H]2[C@@H](O)C[C@@]3(C)[C@@H]4C[C@H](O)[C@H]5C(C)(C)[C@@H](O)CC[C@@]56C[C@@]46CC[C@]23C)O1 [Cyclogalegenin] (compound dose: 10 uM),0.999 ± 0.043,0.854 ± 0.064
OC[C@H]1O[C@@H](O[C@@H]2OC=C[C@H]3[C@H](O)[C@@H]4O[C@]4(CO)[C@@H]23)[C@H](O)[C@@H](O)[C@@H]1O [Catalpol] (compound dose: 10 uM),0.896 ± 0.28,0.704 ± 0.58
C=C1C(=O)O[C@@H]2C[C@@]3(C)CCC[C@H](C)C3=C[C@H]12 [Alantolactone] (compound dose: 10 uM),0.909 ± 0.023,0.0823 ± 0.017

SMILES,cell viability (MDA-MB-231 [1]),kynurenine production (MDA-MB-231 [2])
C=C1C[C@@]23CC[C@H]4[C@@](C)(CCC[C@@]4(C)C(=O)O[C@@H]4O[C@H](CO)[C@@H](O)[C@H](O)[C@H]4O)[C@@H]2CC[C@]1(O[C@@H]1O[C@H](CO)[C@@H](O)[C@H](O)[C@H]1O)C3 [Rubusoside] (compound dose: 10 uM),1.07 ± 0.02,0.88 ± 0.065
COC(=O)C1=CO[C@@H](O[C@@H]2O[C@H](CO)[C@@H](O)[C@H](O)[C@H]2O)[C@H]2[C@@H]1[C@H](O)C[C@]2(C)O [Shanzhiside methyl ester] (compound dose: 10 uM),1.007 ± 0.0034,0.998 ± 0.16
CC(C)=CCC[C@](C)(O)[C@@H]1CC=C(C)CC1 [Levomenol] (compound dose: 10 uM),0.676 ± 0.54,1.16 ± 0.056
C/C=C(\C)C(=O)O[C@H]1[C@H](O)[C@]2(COC(C)=O)[C@@H](O)C[C@]3(C)C(=CC[C@@H]4[C@@]5(C)CC[C@H](O[C@@H]6O[C@H](C(=O)O)[C@@H](O)[C@H](O)[C@H]6O)[C@@](C)(CO)[C@@H]5CC[C@]43C)[C@@H]2CC1(C)C [Gymnemic acid I] (compound dose: 10 uM),1.1 ± 0.017,1.43 ± 0.11
CN1CCC[C@H]1c1cccnc1 [(-)-nicotine] (compound dose: 10 uM),0.978 ± 0.08,1.04 ± 0.11
C=C(C)[C@@H]1CC[C@]2(CO)CC[C@]3(C)[C@H](CC[C@@H]4[C@@]5(C)CC[C@H](O)C(C)(C)[C@@H]5CC[C@]43C)[C@@H]12 [Betulin] (compound dose: 2 uM),0.842 ± 0.04,0.826 ± 0.13
C[C@@H]1O[C@@H](O[C@H]2[C@H](O[C@H]3CC[C@]4(C)[C@H]5CC=C6[C@@H]7CC(C)(C)CC[C@]7(C(=O)O)CC[C@@]6(C)[C@]5(C)CC[C@H]4C3(C)C)OC[C@H](O[C@@H]3O[C@H](CO)[C@@H](O)[C@H](O)[C@H]3O)[C@@H]2O)[C@H](O)[C@H](O)[C@H]1O [Hederacolchiside A1] (compound dose: 10 uM),0.221 ± 0.013,0.396 ± 0.15
C[C@@]12CCc3occc3[C@H]1CC[C@@]13C[C@@H](CC[C@H]12)[C@@](O)(CO)C3 [Cafestol] (compound dose: 10 uM),1.03 ± 0.067,0.75 ± 0.4
C=C1[C@H](OC(C)=O)[C@@H](O)[C@@H](OC(=O)c2cccnc2)C(C)(C)/C=C/[C@H](C)[C@H](OC(C)=O)[C@@]2(O)C[C@@](C)(OC(C)=O)[C@H](OC(=O)c3ccccc3)[C@@H]2[C@H]1OC(C)=O [Jatrophane 5] (compound dose: 10 uM),1.12 ± 0.027,0.90473 ± 0.00055
O=C(/C=C/c1ccc(O)c(O)c1)O[C@H]1[C@H](O[C@@H]2O[C@H](CO)[C@@H](O)[C@H](O)[C@H]2O)[C@@H](O)[C@H](OCCc2ccc(O)c(O)c2)O[C@@H]1CO [Plantamajoside] (compound dose: 10 uM),–,0.678 ± 0.24
C[C@]12C[C@@H](O)[C@@H]3C[C@@]1(O[C@@H]1O[C@H](CO)[C@@H](O)[C@H](O)[C@H]1O)[C@@]3(COC(=O)c1ccccc1)C(=O)O2 [Albiflorin] (compound dose: 10 uM),0.963 ± 0.031,0.908 ± 0.031
O=C(OCC1=C[C@@H](O)[C@@H]2C=CO[C@@H](O[C@@H]3O[C@H](CO)[C@@H](O)[C@H](O)[C@H]3O)[C@H]12)c1ccc(O)cc1 [Agnuside] (compound dose: 10 uM),1.08 ± 0.039,0.864 ± 0.17
CC(CCC(OC1OC(CO)C(O)C(O)C1OC1OC(CO)C(O)C(O)C1O)C(C)(C)O)C1CCC2(C)C3CC=C4C(CCC(O)C4(C)C)C3(C)C(O)CC12C (stereo not drawn) [Mogroside II-A] (compound dose: 10 uM),1.05 ± 0.069,0.693 ± 0.08
COC(=O)C1=CO[C@@H](O[C@@H]2O[C@H](CO)[C@@H](O)[C@H](O)[C@H]2O)[C@@H]2C(CO)=C[C@H](O)[C@H]12 [Methyl deacetylasperulosidate] (compound dose: 10 uM),0.956 ± 0.085,1.15 ± 0.1
CC1(C)[C@@H](O[C@H]2O[C@H](C(=O)O)[C@@H](O)[C@H](O)[C@H]2O[C@@H]2O[C@H](C(=O)O)[C@@H](O)[C@H](O)[C@H]2O)CC[C@]2(C)[C@H]3C(=O)C=C4[C@@H]5C[C@@](C)(C(=O)O)CC[C@]5(C)CC[C@@]4(C)[C@]3(C)CC[C@@H]12 [Dipotassium glycyrrhizinate] (compound dose: 10 uM),0.924 ± 0.031,0.808 ± 0.21
CC1(C)CC[C@]2(C(=O)O)[C@H](O)C[C@]3(C)C(=CC[C@@H]4[C@@]5(C)CC[C@H](O[C@@H]6O[C@H](CO)[C@@H](O)[C@H](O)[C@H]6O)C(C)(C)[C@@H]5CC[C@]43C)[C@@H]2C1 [Ecliptasaponin A] (compound dose: 10 uM),–,0.88 ± 0.15
CC(C)=CCC[C@](C)(O[C@@H]1O[C@H](CO)[C@@H](O)[C@H](O)[C@H]1O)[C@H]1CC[C@]2(C)[C@@H]1[C@H](O)C[C@@H]1[C@@]3(C)CC[C@H](O)C(C)(C)[C@@H]3[C@@H](O[C@@H]3O[C@H](CO)[C@@H](O)[C@H](O)[C@H]3O)C[C@]12C [Ginsenoside Rg1] (compound dose: 10 uM),0.975 ± 0.025,0.782 ± 0.22
